Shown are actives, neighbours in structure and some others; about 0.92% of the full set was active somewhere.
LAP4 TOR yeast: yeast TOR pathway LAP4-GFP modulation | actives 0.34% (n = 320,000) | S. cerevisiae LAP4-GFP multiplex, flow cytometry GFP, 3 h; median GFP as percent of DMSO wells | AID 2023 | GFP response vs DMSO, % at 10 µM;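 active means GFP response vs DMSO above a set limit, about the screen mean plus 3 SD, cut at about 150% in these data; inconclusive means under 70 cell events counted for the yeast strain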
MEP2 TOR yeast: modulators of TOR pathway MEP2-GFP in S. cerevisiae; S. cerevisiae MEP2-GFP strain, flow cytometry GFP, 3 h; 100% = DMSO control level; GFP response vs DMSO, % at 10 µM; actives 0.51% (n = 330,000); AID 2016;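 active means GFP response versus DMSO above a set limit, roughly screen mean plus 3 SD, cut at about 180% in these data; inconclusive means fewer than 70 cells counted for a yeast strain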;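 further: median GFP fluorescence of the barcode-gated MEP2-GFP cells per well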
AGP1 TOR yeast: alters AGP1-GFP fluorescence in TOR pathway yeast screen | S. cerevisiae AGP1-GFP multiplex flow cytometry, 3 h; GFP as percent of DMSO wells | GFP response vs DMSO, % at 10 µM | AID 2066 | actives 0.02% (n = 320,000);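 active means GFP response relative to DMSO above a set limit, near screen average plus 3 SD, cut at about 150% in these data; inconclusive means fewer than 70 cells counted for the yeast strain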;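 further: median GFP channel fluorescence of the gated AGP1 strain per well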
RPL19A TOR yeast: modulators of TOR pathway RPL19A-GFP in S. cerevisiae; S. cerevisiae RPL19A-GFP strain, flow cytometry, 3 h; stronger effect = lower value; percent response vs DMSO, % at 10 µM; actives 0.3% (n = 330,000); AID 2025;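 active means percent response vs DMSO below 50%; inconclusive means fewer than 70 events counted for the yeast strain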;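 further: median channel GFP fluorescence of the barcoded RPL19A-GFP strain; ratio of sample median GFP to plate DMSO average so 100% = DMSO; lower means less RPL19A-GFP as with rapamycin TOR inhibition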
CIT2-GFP yeast: alters CIT2-GFP fluorescence in TOR pathway yeast screen | GFP response vs DMSO, % at 10 µM | actives 0.065% (n = 320,000) | S. cerevisiae CIT2-GFP strain, flow cytometry, 3 h; 100 means same as DMSO wells;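 active means GFP response relative to DMSO above a set limit, near the screen mean plus 3 SD, cut at about 150% in these data; inconclusive means Fewer than 70 cells measured for a yeast strain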;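 further: ratio of well median GFP fluorescence to mean of DMSO wells on the plate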
The depositor's hits bear a star; ? = inconclusive; · = no result shown; [ ] = remark or other dose.

SMILES	LAP4 TOR yeast	MEP2 TOR yeast	AGP1 TOR yeast	RPL19A TOR yeast	CIT2-GFP yeast
Cc1cc(N2C(=O)c3ccc(C(=O)Nc4ccc(CC(=O)O)cc4)cc3C2=O)no1	89	90	96	103	97
CSc1ccccc1NC(=O)CN(C)CC(=O)c1c(C)[nH]c2ccccc12	104	104	100	101	101
CC(C)OC(=O)NS(=O)(=O)c1cccc([N+](=O)[O-])c1	91	98	95	101	101
CCc1ccc(NC(=O)CC2C(=O)NCCN2C(=O)c2ccc(F)cc2)cc1 (stereo unspecified)	100	95	98	95	92
Cc1ccc(NC(=S)N2CCSC2c2cccs2)cc1 (stereo unspecified)	155*	182*	116	108	165*
O=c1n(Cc2ccc(F)cc2)nc2n1-c1ccccc1SC2	79	199*[may fluoresce violet]	?	42*[may fluoresce violet]	?
Cc1cccnc1Nc1nc(-c2ccccc2)cs1	88	102	97	104	104
Cc1cccn2c(=O)c(/C=C(\C#N)C(=O)NC3CCS(=O)(=O)C3)c(Oc3ccc(F)cc3)nc12 (stereo unspecified)	98	92	103	99	103
O=C(Nc1ccnn1C1CCN(Cc2ccccc2OC(F)F)CC1)c1cccnc1	91	94	102	100	101
CC(=O)N=c1c(C#N)cc2c(=O)n3ccccc3nc2n1CCCOC(C)C	110	86	114	93	112
CCC(C)(C)C1CCC2(CC1)NC(=O)N(CC(=O)Nc1cc(C(F)(F)F)ccc1N1CCOCC1)C2=O (stereo unspecified)	98	107	103	105	100
CCOc1ncccc1C(=O)OCCN1C(=O)c2ccccc2C1=O	107	495*[may fluoresce violet]	·	29*[may fluoresce violet]	?
O=[N+]([O-])c1ccc2nc(-c3ccc(OC(F)F)cc3)cn2c1	85	99	89	93	95
Cc1ccc(/C=C2\SC(=S)N(CCC(=O)NNC(=O)c3cccc(O)c3)C2=O)cc1	79	151	14	21*[may fluoresce violet]	?
O=S(=O)(/N=C(/Nc1ccc(F)cc1F)c1ccc(Cl)cc1)c1ccccc1	139	175*	·	83	126
Cc1cc(C)cc(C(=O)Nc2cccc(NC(=O)c3ccco3)c2)c1	111	111	95	113	105
N=c1c(C(=O)NCCc2ccccc2)cc2c(=O)n3ccccc3nc2n1CC1CCCO1 (stereo unspecified)	?	?	?	22*[may fluoresce violet]	?
Cc1ccc(S(=O)(=O)NCc2cccnc2)cc1C(=O)NC1CCCCC1	91	96	92	88	92
CCCCN(C(=O)C1CC1)C1CCS(=O)(=O)C1 (stereo unspecified)	101	105	114	101	109
O=C1CNC(=O)N1	88	236*[may fluoresce violet]	?	40*[may fluoresce violet]	?
O=c1[nH]c(NCCO)c(N=Cc2ccccc2)c(=O)[nH]1	112	213*[may fluoresce violet]	?	64	?
Cc1noc(C)c1S(=O)(=O)Nc1cccc(CO)c1	111	96	113	92	152*[may fluoresce green]
N#Cc1ccc(CN2CCN(C(=O)c3cc(Cl)c4c(c3)OCCO4)CC2)cc1	109	100	102	99	94
CC(=O)c1ccc(NC(=O)CN2CCC(NC(=O)C3CCCCC3)CC2)cc1	124	175*	105	105	134
COc1ccc2sc(N(CCN(C)C)C(=O)c3ccc4ccccc4c3)nc2c1	100	104	112	103	110
SMILES	LAP4 TOR yeast	MEP2 TOR yeast	AGP1 TOR yeast	RPL19A TOR yeast	CIT2-GFP yeast
Cc1cc(O)c2c(-c3ccccc3)cc(=O)oc2c1	91	266*[may fluoresce violet]	?	45*[may fluoresce violet]	?
COc1cccc(CN2C(=O)C(C)N(C(=O)c3c(F)cccc3F)c3ccccc32)c1 (stereo unspecified)	99	97	101	103	95
COc1ccc(S(=O)(=O)N2c3ccccc3NC(=O)CC2C)cc1 (stereo unspecified)	116	101	113	91	149
O=C(/C(=C/c1ccccc1Cl)c1ccccc1)N1CCOCC1	86	105	91	100	96
CNc1ccccc1C(C)(C)c1cc(-c2ccc(F)cc2)no1	84	95	92	99	93
Cc1cccc(Sc2c(C=O)c3ccccc3n2C)c1	55	228*[may fluoresce violet]	?	65	?
COc1cc(NC(=O)Cn2c(=O)n(-c3cccc(C)c3)c(=O)c3c(C)c(C)sc32)cc(OC)c1	96	99	92	107	90
CCOC(=O)C1CCN(C(=O)C(C)Oc2ccc(C(=O)c3ccccc3)cc2)CC1 (stereo unspecified)	102	103	102	99	98
Cc1ccc(C(=O)NCCn2c(N)c(C#N)c3nc4ccccc4nc32)cc1	83	184*[may fluoresce violet]	31	62	?
N#C/C(=C/c1ccc(N2CCCCCC2)o1)c1ccc(Cl)cc1	118	144	32	87	105
CC1=NN(c2ccccc2)C(=O)/C1=C/c1cccc(C)c1	101	101	93	107	100
Cc1cc(NC(=O)c2cccc(S(=O)(=O)N3CCOCC3)c2)no1	106	536*[may fluoresce violet]	·	40*[may fluoresce violet]	?
COc1ccc(-c2cc(C(=O)N3CCN(C(c4ccccc4)c4ccccc4)CC3)no2)cc1OC	100	99	101	95	92
COC(=O)c1ccc(/C=N/OCC(=O)NCCc2ccc(OC)c(OC)c2)cc1	142	306*	98	84	115
COc1ccc(C(C(=O)NC(C)(C)C)N(C(=O)CCC(=O)Nc2cc(C)on2)c2ccc(C)c(C)c2)cc1 (stereo unspecified)	86	319*[may fluoresce violet]	?	57	?
Cc1ccc(NC(=O)C2CCN(C(=O)c3ccco3)CC2)cc1C	92	93	91	95	105
O=C(Cc1ccc(Cl)cc1)NCCc1ccc(F)cc1	121	95	100	96	69
COc1cc2cc(CN(C(=O)Nc3ccccc3)C3CCCC3)c(=O)[nH]c2cc1OC	100	379*[may fluoresce violet]	?	38*[may fluoresce violet]	?
Cc1ccc(O)c(NC(=O)c2cc(-c3ccccc3Cl)on2)c1	93	95	92	102	100
O=C(COc1ccc(Cl)cc1Cl)NCCSc1ccc(Cl)cc1	74	212*[may fluoresce violet]	?	54	?
CCCCCCOC(=O)C(C#N)c1nc2ccccc2nc1N1CCN(CC)CC1 (stereo unspecified)	97	523*[may fluoresce violet]	·	46*[may fluoresce violet]	?
Cc1nnc(NC(=O)c2nc(S(=O)(=O)Cc3ccccc3)ncc2Cl)s1	168*	111	113	102	112
CC1=CCC(C(=O)O)C(C(=O)Nc2ccc(-c3nc4ccc(C)cc4s3)cc2)C1 (stereo unspecified)	114	620*	68	60	92
O=C(CNC(=O)c1ccncc1)N/N=C/c1cccc([N+](=O)[O-])c1	123	156	106	122	170*
CCN(CC)S(=O)(=O)c1ccc(C(=O)N(c2ccc(C)cc2)C2C=CS(=O)(=O)C2)cc1 (stereo unspecified)	62	160	?	41*[may fluoresce violet]	?
O=C1C=CC(=O)N1	130	98	87	98	82

Screening results: PubChem, NMMLSC
